Screening results (PubChem)
RecA intein inh: Mtb RecA intein splicing inhibition | inhibition, % (test concentration not listed) | P9WHJ3 | cell-free RecA intein splicing, fluorescence | AID 2221 | hit rate 0.75% among 290,000; in the data active = inhibition above about 30%; inconclusive = no clear call, values can overlap the other calls;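 also: 0% = vehicle wells and 100% = reference inhibitor control wells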
Target sequence (P9WHJ3 whole entry, looked up): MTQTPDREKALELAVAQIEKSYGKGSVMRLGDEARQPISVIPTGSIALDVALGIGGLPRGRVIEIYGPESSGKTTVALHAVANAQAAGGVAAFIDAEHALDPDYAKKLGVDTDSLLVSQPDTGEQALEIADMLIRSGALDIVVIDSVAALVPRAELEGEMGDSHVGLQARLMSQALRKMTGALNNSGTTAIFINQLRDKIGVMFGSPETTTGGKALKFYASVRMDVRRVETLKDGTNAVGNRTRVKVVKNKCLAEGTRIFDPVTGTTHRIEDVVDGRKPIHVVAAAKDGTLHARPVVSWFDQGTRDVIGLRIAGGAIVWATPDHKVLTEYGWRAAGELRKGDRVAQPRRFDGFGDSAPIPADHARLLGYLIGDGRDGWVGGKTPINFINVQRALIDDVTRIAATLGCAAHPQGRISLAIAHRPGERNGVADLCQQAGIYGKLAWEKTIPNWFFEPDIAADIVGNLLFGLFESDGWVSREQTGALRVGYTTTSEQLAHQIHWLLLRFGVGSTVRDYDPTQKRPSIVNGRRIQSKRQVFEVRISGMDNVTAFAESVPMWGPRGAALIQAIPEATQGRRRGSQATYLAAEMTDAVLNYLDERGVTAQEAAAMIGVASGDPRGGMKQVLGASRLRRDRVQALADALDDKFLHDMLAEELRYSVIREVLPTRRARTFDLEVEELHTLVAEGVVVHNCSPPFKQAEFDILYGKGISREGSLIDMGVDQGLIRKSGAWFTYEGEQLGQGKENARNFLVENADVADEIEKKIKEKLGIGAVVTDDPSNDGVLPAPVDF
PfHsp40 rescue: restores yeast growth despite PfHsp40 toxicity; growth rescue, % at 12.5 µM; hit rate 0.68% among 340,000; AID 504582; S. cerevisiae expressing PfHsp40, growth rescue, ATP luminescence; in the data active = growth rescue above about 28%, passing the limit was not always enough; inconclusive = no clear call, values can overlap the other calls;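 also: yeast W303a lacking pdr1 and pdr3 grown in galactose medium; growth measured after three days at 30 °C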
Mtb hypoxia inh: Mtb hypoxia fluorescent reporter inhibition | hit rate 0.1% among 300,000 | fluorescence inhibition, % (test concentration not listed) | M. tuberculosis hypoxia-regulated fluorescent reporter, fluorescence | AID 1159583; in the data active = fluorescence inhibition mostly above about 23%, no sharp cut-off; inactive = mostly below about 17%
Mtb betalactam: beta-lactam sensitization of Mtb H37Rv. hit rate 0.27% among 330,000. AID 434955. inhibition, % at 25 µM. M. tuberculosis H37Rv growth with meropenem, percent inhibition; call rule not given here;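 also: growth measured after seven days incubation then overnight dye step; 0% = bacteria only wells and 100% = bacteria with antibiotic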
CCHF vOTU inh: CCHFV vOTU protease inhibition. Pep-AMC fluorescence. inhibition, % at 11.5 µM. hit rate 0.55% among 370,000; in the data active = inhibition above about 30%; also: 0% = vehicle wells with enzyme and 100% = no enzyme wells
* = called active by the depositor; i = inactive; ? = inconclusive; / = no result shown. This is a sample that favours compounds with a hit; in the whole collection about 1.7% have one here.

SMILES | RecA intein inh | PfHsp40 rescue | Mtb hypoxia inh | Mtb betalactam | CCHF vOTU inh
CCc1ccc(CN(C)C(=O)c2cc(COc3cccc(C(F)(F)F)c3)on2)nc1 | 0.5 | 112.4* | 0.9 | 71.7 | 14.4
O=[N+]([O-])c1cccc(C=NNc2ccccc2)c1 | / | ? | 11.9 | / | -0.3
CC(C)(C)c1ccc(CC(=O)N2CCC2(C)C(=O)Nc2ccc(F)cc2F)cc1 (stereo unspecified) | / | / | / | / | 20.8
CCn1c(O)c(N=NC(=O)c2ccc(CSc3nncn3C)cc2)c2ccccc21 | -1.6 | 1.2 | 42.0* | 94.1 | 0.0
Cc1ccc(-n2nc(C)c3c2OC(N)=C(C#N)C3c2ccoc2)cc1 (stereo unspecified) | 71.1* | -1.1 | 10.5 | 3.2 | -9.1
CC(C)C(=O)NNS(=O)(=O)c1ccccc1[N+](=O)[O-] | 2.7 | 55.3* | 5.3 | 4.6 | 9.6
O=C(c1ccccc1)c1c2c(cc3sc4ccccc4[n+]13)-c1cccc3cccc-2c13 | / | 119.1* | 23.7 | 96.3 | 3.1
CCSc1ccc(C2C3C(=O)N(C)C(=O)C3[C@]3(C(=O)OC)CCCCN23)cc1OC (stereo partly specified) | / | / | 1.2 | / | /
COCc1nnc(NS(=O)(=O)c2ccc([N+](=O)[O-])cc2)s1 | 1.3 | -0.7 | 64.8* | 8.6 | 2.1
COc1cc(C=NN=C(N)c2nonc2N)ccc1O | / | / | 6.5 | / | /
N#Cc1c2ccccc2nc2ccccc12 | -1.8 | 4.3 | 61.5* | 95.0 | -11.0
COc1ccc(C(=O)NN=C2SCC(=O)N2Cc2ccc3c(c2)OCO3)cc1OC | / | / | 3.4 | / | /
Cc1ccc(-n2nc(C)c(NC(=O)CCl)c2C)cc1C | 42.5* | 0.9 | / | 96.7 | -16.1
Nc1nnnn1N=C/C=C/c1ccccc1 | / | / | 11.4 | / | /
CCNC(=S)NNC(=O)c1cc(-c2ccccc2C)nc2ccccc12 | -2.5 | 1.4 | 7.3 | -4.8 | /
Cc1ccc(S(=O)(=O)NC(C)CCc2ccccc2)cc1 (stereo unspecified) | 3.2 | 0.3 | 0.0 | -2.8 | 31.3*
CCCCN(CCCC)c1ncnc2nc[nH]c12 | 2.0 | 137.8* | 3.6 | 54.3 | 5.0
COc1ccc2nc(N3C(=O)CNC3=S)sc2c1 | 0.0 | 32.1* | / | 58.6 | 3.8
ON=C1CCC(=NO)c2nn(-c3ccc(Cl)cc3Cl)nc21 | / | / | 14.0 | / | /
N#Cc1c2ccc(OCC(=O)NCc3ccco3)cc2n2ccccc12 | -40.2 | -0.2 | -1.9 | -0.1 | -7.8
CCOc1ccc(NC(=O)C2CCCN(S(=O)(=O)c3ccc4[nH]c(=O)ccc4c3)C2)cc1 (stereo unspecified) | -0.4 | 48.6* | -1.5 | -4.2 | -6.6
CN(C)c1ccc(/C=c2\sc3nc(-c4ccccc4)nn3c2=O)cc1 | 1.8 | / | / | / | /
CCOC(=O)c1cccc(C2=CC(=O)CC(c3ccc(Cl)cc3)C2)c1 (stereo unspecified) | / | / | 2.1 | / | /
CC(Oc1ccc(Br)cc1)C(=O)Nc1nnc(C2CC2)s1 (stereo unspecified) | 1.4 | 8.5 | -1.7 | -8.0 | -12.8
CCOc1ccc(C2C(C#N)=C(N)Oc3n[nH]c(C)c32)cc1OC(=O)C1CC1 (stereo unspecified) | 65.7* | -1.2 | 13.8 | 5.5 | -7.3
SMILES | RecA intein inh | PfHsp40 rescue | Mtb hypoxia inh | Mtb betalactam | CCHF vOTU inh
O=C(Cn1nnc(-c2ccccc2Cl)n1)N/N=C/c1ccc2c(c1)OCO2 | -1.2 | 60.3* | / | 0.8 | -4.9
COc1ccc(COC(=O)NN=C(C)CC(=O)Nc2ccc(Cl)cn2)cc1 | / | / | 4.6 | / | /
Cc1cc(C(=O)NN=Cc2cc(Br)cc([N+](=O)[O-])c2O)c2ccccc2n1 | / | / | 3.5 | / | /
COc1cccc(-c2ncc3ccccc3c2COC(=O)c2ccc(C(C)(C)C)cc2)c1 | / | -1.1 | 12.0 | -5.8 | 4.1
COc1ccc(O)c(C(=O)CC(=O)c2ccc(F)cc2)c1 | -0.7 | 230.5* | / | 93.8 | -38.4
CC[C@@H](C(=O)[C@@H](C)[C@@H](O)[C@H](C)[C@@H]1O[C@@H]([C@@H](CC)C(=O)O)CC[C@@H]1C)[C@H]1O[C@]2(C=C[C@@H](O)[C@]3(CC[C@@](C)([C@H]4CC[C@](O)(CC)[C@H](C)O4)O3)O2)[C@H](C)C[C@@H]1C | / | 219.7* | / | / | 6.8
COc1ccc(C2CC(=O)C=C(C=Cc3ccccc3)C2)cc1 (stereo unspecified) | / | / | 18.0 | / | /
COc1ccc(Nc2nc(-c3cc4cccc(OC)c4oc3=O)cs2)cc1 | 0.9 | -0.2 | -8.7 | 89.9 | 16.8
C=C1c2cccc(O)c2C(=O)C2C(=O)[C@]3(O)C(=O)C(C(N)=O)C(=O)[C@@H](N(C)C)[C@@H]3[C@@H](O)[C@H]12 (stereo partly specified) | / | 59.7* | / | 97.0 | 12.6
CCOc1ccc2oc(C(=O)OCC(=O)NCc3ccc(OC)cc3)c(C)c2c1 | / | -0.6 | 32.4* | -2.0 | 9.7
CC(=O)OC1CC2C(C)(C)C(=O)C=C[C@]2(C)C2CC[C@@]3(C)C(c4ccoc4)OC(=O)C4O[C@]43[C@]12C (stereo partly specified) | / | / | 3.7 | / | /
C[C@@]12C(=O)N(CC3CC3)CC(=O)N1C(C=Cc1ccccc1)C1C(=O)N(c3ccccc3)C(=O)C12 (stereo partly specified) | / | / | 3.6 | / | /
O=[N+]([O-])c1cc(Cc2ccccc2)cc(C=Nc2ccc(N3CCOCC3)cc2)c1O | -5.2 | 274.5* | 0.6 | -6.4 | /
CC(=O)c1ccc(NC(=O)c2ccc3nc(-c4ccco4)c(-c4ccco4)nc3c2)cc1 | 12.7 | 0.3 | / | 16.0 | /
Cc1sc2c(c1C)C(O)=C(C(=O)Nc1ccccc1)S(=O)(=O)N2C | 0.7 | 153.2* | 2.0 | -5.8 | 7.4
CCCCn1c(N)c(N(CCOC)C(=O)c2oc3ccc(Br)cc3c2C)c(=O)[nH]c1=O | / | -0.4 | 25.8* | / | -4.8
CC(CN1C(=O)C(=O)NCC1C)NC(=O)CC12CC3CC(CC(C3)C1)C2 (stereo unspecified) | / | / | 2.5 | / | /
Cc1cc(C(=O)N/N=C/c2cc(Br)cc([N+](=O)[O-])c2O)c2ccccc2n1 | 1.0 | 184.1* | / | 2.7 | 6.5
COc1ccc(S(=O)(=O)N(CC(=O)N/N=C/c2cccs2)c2ccc(C)cc2)cc1OC | 4.6 | 1.1 | / | -1.1 | 15.3
CNCC(C)NCC(Cc1ccccc1)NCCc1ccccc1 (stereo unspecified) | / | / | -2.7 | / | /
COC(=O)[C@@]12C[C@@H](CC(=O)N3CCN(C(=O)C4CC4)CC3)C(=O)N(Cc3ccccc3)C1=CCC(C)(C)C2 | / | / | / | / | 2.3
CCN1C(=O)C2C(c3ccc(-c4ccc(Cl)c(Cl)c4)cc3)N[C@@](C)(C(=O)OC)C2C1=O (stereo partly specified) | / | / | 3.1 | / | /
CCOc1cc(N2CCOCC2)c(OCC)cc1NC(=O)COC(=O)c1ccc([N+](=O)[O-])o1 | / | 81.7* | / | 96.7 | 17.0
COc1ccc(N(C)S(=O)(=O)c2cccc(C(=O)Nc3nnc(C)s3)c2)cc1 | / | -0.8 | 7.6 | 1.2 | 17.2
Oc1ccccc1Cl | / | 2.0 | / | -6.7 | -3.2
COC(C(=O)NN=C(C)c1ccc(C(C)(C)C)cc1)c1ccccc1 (stereo unspecified) | / | / | 7.5 | / | /
CC(=NOCC(=O)OCC(=O)NC(=O)c1ccccc1)c1ccc2c(c1)OCO2 | / | / | -3.6 | / | /
CCc1cccc2sc(N3CCN(C(=O)c4ccc([N+](=O)[O-])o4)CC3)nc12 | -2.1 | 38.7* | / | 99.9 | /
Cc1ccc(S(=O)(=O)c2cnc3cc(C)nn3c2N)cc1 | -1.6 | 31.7* | 0.7 | -11.2 | 1.2
